Inconclusive results are not listed. Calls of active or inactive are those of the source. Calls follow the shape of the dose curve; as a rule, active = well fitted cell-killing curve with a large enough effect in the repeat runs; inconclusive = weak or mixed curves, or effect the other way; inactive = flat fitted curve, though single readings scatter.
% is scaled to controls: 0 for no effect and ±100 for the full control effect.

This assay is described as follows: cAMP Responsive Elements (CRE) small molecule agonists, cell-based qHTS assay: qHTS cell viability counter screen (AID 2060914). Also: nearly all actives have a fitted effect of over 50% in size. The following applies: CRE-bla HEK293T viability, CellTiter-Glo luminescence, 5 h; series mostly up to 92.4 µM; activity change, negative = cytotoxicity: at the top concentration. A digest of the protocol:
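Luminescence read-out (CellTiter-Glo, 30 min RT) of ATP-based viability in CRE-bla HEK 293T cells, run in the same wells as the β-lactamase reporter assay after 3 h compound treatment at 37 °C.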
Turning to `S=C(SSSSSSC(=S)N1CCCCC1)N1CCCCC1`, the activity change, negative = cytotoxicity is -4.69% [at 18.9 µM] (inactive).

Consider `CN1CC[C@H](c2c(O)cc(O)c3c(=O)cc(-c4ccccc4Cl)oc23)[C@H](O)C1`, for which the “activity change, negative = cytotoxicity” value was 19.4% [at 42.5 µM] (inactive).

Turning to `C=C(C)C(=O)OCC(C)(C)COC(=O)C(=C)C`, the “activity change, negative = cytotoxicity” value is 23.3% (inactive).

Turning to `C=C(C)C(=O)OCCN(CC)CC`, the “activity change, negative = cytotoxicity” value is -2.53% (inactive).

Consider `C[C@H]1NCc2cc(-c3ccc4c(=O)c(C(=O)O)cn(C5CC5)c4c3OC(F)F)ccc21`, for which the activity change, negative = cytotoxicity was -2.79% [at 18.9 µM] (inactive).

In the case of `NC[C@H](O)c1ccc(O)c(O)c1`, the Potency entry was “inactive”.

Consider `CC(C)(CC(=O)O)C(=O)O`, for which the “activity change, negative = cytotoxicity” value is 4.29% (inactive).

With `COC(=O)c1ccc(I)cc1S(=O)(=O)NC(=O)Nc1nc(C)nc(OC)n1`, the “activity change, negative = cytotoxicity” value is 6.38% (inactive).

As to `Oc1cc2c(cc1O)[C@H]1c3ccc(O)c(O)c3OC[C@@]1(O)C2`, the “activity change, negative = cytotoxicity” value was 13.2% (inactive).

For `C[C@H](CCC(=O)NCC(=O)O)[C@H]1CC[C@H]2[C@@H]3[C@H](O)C[C@@H]4C[C@H](O)CC[C@]4(C)[C@H]3C[C@H](O)[C@]12C`, the “activity change, negative = cytotoxicity” value was -2.93% (inactive).

`CCOC(=O)c1ccccc1OC`: the “activity change, negative = cytotoxicity” value is -5.06% (inactive).

In the case of `CC(=O)Oc1c(C)c(C)c2c(c1C)CC[C@@](C)(CCC[C@H](C)CCC[C@H](C)CCCC(C)C)O2`, the Potency entry was “inactive”.

Take `CCCCCCCC(C)=O`: the “activity change, negative = cytotoxicity” value is -1.23% (inactive).

Turning to `CCOC(=O)COc1ccc2c(c1)CC(NCC(O)c1cccc(Cl)c1)CC2` (stereo not given), the “activity change, negative = cytotoxicity” value is 0.534% (inactive).

On to `CC(C)(C)CC(C)(C)c1ccc(OCCO)cc1`, for which the “activity change, negative = cytotoxicity” value was -29.5% (inactive).

On to `Cc1cccc(C)c1NC(=O)c1ccc(N)cc1`, for which the “activity change, negative = cytotoxicity” value was -0.641% [at 42.5 µM] (inactive).

Consider `CC(=O)O[C@]1(C(C)=O)CC[C@H]2[C@@H]3C=C(Cl)C4=CC(=O)[C@@H]5C[C@@H]5[C@]4(C)[C@H]3CC[C@@]21C`, for which the Potency entry is “inactive”.

Regarding `NCC[C@H](O)C(=O)N[C@@H]1C[C@H](N)[C@@H](O[C@H]2O[C@H](CN)[C@@H](O)[C@H](O)[C@H]2O)[C@H](O)[C@H]1O[C@H]1O[C@H](CO)[C@@H](O)[C@H](N)[C@H]1O`, the activity change, negative = cytotoxicity is -8.14% [at 0.349 µM] (inactive).

With `CCOC(=O)CC(=O)OCC`, the Potency result was “inactive”.

As to `CCCCCCOC(=O)CCC`, the “activity change, negative = cytotoxicity” value is -0.0339% (inactive).

Consider `C[C@H]1C[C@H]2[C@@H]3CCC4=CC(=O)C=C[C@]4(C)[C@@]3(Cl)[C@@H](O)C[C@]2(C)[C@@]1(O)C(=O)CO`, for which the “activity change, negative = cytotoxicity” value is 8.43% [at 42.5 µM] (inactive).

Turning to `O=C(O)Cc1c[nH]c2ccccc12`, the Potency result is “inactive”.

`c1ccc2c(c1)ccc1c3ccccc3ccc21`: the “activity change, negative = cytotoxicity” value was -13.5% [at 42.5 µM] (inactive).

Consider `CN1CN(C)CN(C)C1`, for which the “activity change, negative = cytotoxicity” value was -0.133% (inactive).

As for `OCCN1CCN(CCCN2c3ccccc3C=Cc3ccccc32)CC1`, the “activity change, negative = cytotoxicity” value was 9% [at 42.5 µM] (inactive).

With `CC(C)CCCCCOC(=O)CS`, the “activity change, negative = cytotoxicity” value is -3.24% (inactive).

As for `COc1cc(/C=C/c2ccccc2)oc(=O)c1`, the “activity change, negative = cytotoxicity” value was -2.81% (inactive).

As for `CCN1CCCC1=O`, the Potency result is “inactive”.

`Cc1ccc(O)cn1`: the “activity change, negative = cytotoxicity” value was -0.11% (inactive).

Regarding `Cc1nccn1-c1ccc(Sc2cccc(C3(C(N)=O)CCOCC3)c2)cc1`, the “activity change, negative = cytotoxicity” value was 0.411% (inactive).

For the compound `CC(=O)OCCCc1ccccc1`, the “activity change, negative = cytotoxicity” value was 3.65% (inactive).

Take `N#Cc1ccc(C(c2ccc(C#N)cc2)n2cncn2)cc1`: the “activity change, negative = cytotoxicity” value was 3.76% [at 42.5 µM] (inactive).

For `CC(=O)[C@@]1(O)CC[C@H]2[C@@H]3CCC4=CC(=O)CC[C@]4(C)[C@H]3CC[C@@]21C`, the Potency entry was “inactive”.

Turning to `Nc1ccccc1Nc1ccccc1`, the “activity change, negative = cytotoxicity” value is -10.1% (inactive).

Consider `CO[C@@]1(NC(=O)C(C(=O)O)c2ccc(O)cc2)C(=O)N2C(C(=O)O)=C(CSc3nnnn3C)CO[C@@H]21` (stereo not given in full), for which the “activity change, negative = cytotoxicity” value was 14.8% [at 42.5 µM] (inactive).

For `CO[Si](CCCNc1ccccc1)(OC)OC`, the “activity change, negative = cytotoxicity” value is 2.96% (inactive).

On to `Cc1cc(O)ccc1O`, for which the “activity change, negative = cytotoxicity” value is 10.7% (inactive).

Consider `O=C(O)c1c(O)c(-c2ccccc2)nc2ccccc12`, for which the “activity change, negative = cytotoxicity” value was 2.17% [at 42.5 µM] (inactive).

In the case of `CC(=O)CCC(=O)O`, the Potency result is “inactive”.

On to `Cn1c(=O)c2[nH]cnc2n(C)c1=O`, for which the Potency result is “inactive”.

Values taken from PubChem BioAssay (Tox21).
